Records with an inconclusive call do not appear. Where a call stands in place of a potency, no number is given. Active and inactive are the calls of the source. Calls follow the shape of the dose curve; as a rule, active = well fitted curve in the direction sought with a large enough effect in the repeat runs; inconclusive = weak or mixed curves; inactive = no such curve, though single readings can be large; an effect the other way counts as inactive or inconclusive.
biological target: Luciferin 4-monooxygenase (Photinus pyralis) (UniProt P08659); test: qHTS assay to identify small molecule inhibitors of firefly luciferase (AID 1224835); also: nearly all actives have a fitted effect of over 25% in size; also: potency is read from the fitted curve at half-maximal effect; settings: purified P. pyralis luciferase, luminescence inhibition; series mostly up to 115 µM
Sequence (P08659 whole entry, looked up): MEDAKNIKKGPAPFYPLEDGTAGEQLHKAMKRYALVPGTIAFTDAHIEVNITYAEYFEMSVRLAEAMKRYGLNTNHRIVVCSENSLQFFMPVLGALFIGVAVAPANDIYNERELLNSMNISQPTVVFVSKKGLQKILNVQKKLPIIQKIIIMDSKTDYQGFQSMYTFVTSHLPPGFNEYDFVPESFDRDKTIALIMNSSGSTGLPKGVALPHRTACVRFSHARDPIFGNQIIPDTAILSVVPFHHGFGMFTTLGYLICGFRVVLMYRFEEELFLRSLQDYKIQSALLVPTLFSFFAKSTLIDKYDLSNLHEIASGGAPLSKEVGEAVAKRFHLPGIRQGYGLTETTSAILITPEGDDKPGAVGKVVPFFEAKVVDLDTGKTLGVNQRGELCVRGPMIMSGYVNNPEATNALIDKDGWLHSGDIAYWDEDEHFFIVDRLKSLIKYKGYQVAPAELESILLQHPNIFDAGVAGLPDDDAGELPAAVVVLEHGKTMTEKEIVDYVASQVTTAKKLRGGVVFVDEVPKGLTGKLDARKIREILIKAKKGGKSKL
How it was run: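 Quantitative HTS format; KM concentrations of both substrates. Purified P. pyralis FLuc activity quantified from luminescence images.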

Compound | Potency
CN(C)C(=O)Oc1cccc([N+](C)(C)C)c1 | inactive
CCCOC(=O)CC | inactive
CC1CCC(CO)CC1 (stereo unspecified) | inactive
CC(C)CC(C)(N)C#N (stereo unspecified) | inactive
c1coc(CNc2ncnc3nc[nH]c23)c1 | inactive
C1CCC2(CCCCO2)OC1 | inactive
COCCOC[C@H](CC1(C(=O)NC2CCC(C(=O)O)CC2)CCCC1)C(=O)Oc1ccc2c(c1)CCC2 (stereo partly specified) | inactive
CCCn1cc[n+](C)c1C | inactive
NC(=O)NC1N=C([O][Al])NC1=O (stereo unspecified) | inactive
C[N+]1(C)[C@@H]2CC(OC(=O)[C@H](CO)c3ccccc3)C[C@H]1[C@@H]1O[C@@H]12 (stereo partly specified) | inactive
O=C(O)CNC(=O)c1ccccc1 | inactive
CC(C)C1CCC(O)CC1 (stereo unspecified) | inactive
CCOC(=O)c1ccccc1 | inactive
COc1cc2c(cc1OC)-c1cc3ccc(OC)c(OC)c3c[n+]1CC2 | inactive
O=C1c2ccccc2C(=O)c2cc(O)ccc21 | 28.3 µM (active)
CCCCOCCOC(=O)COc1cc(Cl)c(Cl)cc1Cl | inactive
COc1cc(C(=O)NCc2ccc(OCCN(C)C)cc2)cc(OC)c1OC | inactive
COC(=O)C1=C(C)NC(C)=C(C(=O)OC(C)C)C1c1cccc2nonc12 (stereo unspecified) | inactive
Cc1coc2ccccc2c1=O | inactive
CCCCCCCCCC[N+](C)(C)[O-] | inactive
NC(=O)Cc1cccc2ccccc12 | inactive
C=C(C)C(=O)OCCOCCOCCOCCOC(=O)C(=C)C | inactive
CC12CCC(C(=O)C1=O)C2(C)C (stereo unspecified) | inactive
CCCC[N+](C)(CCCC)CCCC | inactive
O=Cc1cccc(Br)c1 | inactive
CCOc1c(N2CCOCC2)cnn(C)c1=O | inactive

tested on: not listed separately; test: qHTS assay to identify small molecule agonists of the constitutive androstane receptor (CAR) signaling pathway - cell viability counter screen (AID 1224836); settings: HepG2-CYP2B6-hCAR viability, CellTiter-Fluor, 23 h, PK11195 added to every well; series mostly up to 92.4 µM; also: nearly all actives have a fitted effect of over 45% in size
How it was run: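 Double-stable HepG2 hepatoma cells (hCAR plus CYP2B6-2.2kb) are treated for 23 h at 37 C with test compounds in 15-point concentration series. PK11195 at 0.75 uM final is co-added. Cell viability is quantified by CellTiter-Fluor.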

Compound | outcome
CC1(C)OC[C@@H](COC(=O)CCc2ccc(OC[C@@H](O)CNCCNC(=O)N3CCOCC3)cc2)O1 | inactive
CN(C)CCN(C)CCN(C)C | inactive
CN(C)C(=O)Oc1cccc([N+](C)(C)C)c1 | inactive
CCCOC(=O)CC | inactive
CC1CCC(CO)CC1 (stereo unspecified) | inactive
CC(C)CC(C)(N)C#N (stereo unspecified) | inactive
C1CCC2(CCCCO2)OC1 | inactive
COCCOC[C@H](CC1(C(=O)NC2CCC(C(=O)O)CC2)CCCC1)C(=O)Oc1ccc2c(c1)CCC2 (stereo partly specified) | inactive
CCC1C(=O)OCC1Cc1cncn1C (stereo unspecified) | inactive
CN(C)CCCCCCN(C)C | inactive
CCCn1cc[n+](C)c1C | inactive
CCCO[Si](OCCC)(OCCC)OCCC | inactive
NC(=O)NC1N=C([O][Al])NC1=O (stereo unspecified) | inactive
COc1ccccc1OCC1CNC(=O)O1 (stereo unspecified) | inactive
C[N+]1(C)[C@@H]2CC(OC(=O)[C@H](CO)c3ccccc3)C[C@H]1[C@@H]1O[C@@H]12 (stereo partly specified) | inactive
O=C(O)CNC(=O)c1ccccc1 | inactive
[O-][n+]1cccc(CO)c1 | inactive
CC(C)C1CCC(O)CC1 (stereo unspecified) | inactive
CCOC(=O)c1ccccc1 | inactive

Compound | outcome
COc1cc2c(cc1OC)-c1cc3ccc(OC)c(OC)c3c[n+]1CC2 | inactive
O=C1c2ccccc2C(=O)c2cc(O)ccc21 | inactive
CCOc1ccccc1OCC | inactive
CCCCOCCOC(=O)COc1cc(Cl)c(Cl)cc1Cl | inactive
CC(C)COC(=O)c1ccc(N)cc1 | inactive
COc1cc(C(=O)NCc2ccc(OCCN(C)C)cc2)cc(OC)c1OC | inactive
COC(=O)C1=C(C)NC(C)=C(C(=O)OC(C)C)C1c1cccc2nonc12 (stereo unspecified) | inactive
NCCCC[C@H](N[C@@H](CCc1ccccc1)C(=O)O)C(=O)N1CCC[C@H]1C(=O)O | inactive
Cc1coc2ccccc2c1=O | inactive
CCCCCCCCCC[N+](C)(C)[O-] | inactive
O=C(c1ccccc1O)c1ccccc1O | inactive
NC(=O)Cc1cccc2ccccc12 | inactive
C=C(C)C(=O)OCCOCCOCCOCCOC(=O)C(=C)C | inactive
CC12CCC(C(=O)C1=O)C2(C)C (stereo unspecified) | inactive
COc1cc(C)nc(-n2nc(C)cc2OC)n1 | inactive
CCCC[N+](C)(CCCC)CCCC | inactive
O=Cc1cccc(Br)c1 | inactive
CCOc1c(N2CCOCC2)cnn(C)c1=O | inactive

tested on: not listed separately; test: qHTS assay to identify small molecule antagonists of the constitutive androstane receptor (CAR) signaling pathway - cell viability counter screen (AID 1224837); settings: HepG2-CYP2B6-hCAR viability, CellTiter-Fluor, 23 h, co-treated with 50 nM CITCO; series mostly up to 92.4 µM; also: nearly all actives have a fitted effect of over 45% in size
How it was run: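 Using CellTiter-Fluor, viability is scored in HepG2 cells stably carrying hCAR and a 2.2kb CYP2B6 reporter after 23 hr compound exposure across 15 concentrations, with CITCO present at 50 nM.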

Compound | outcome
CC1(C)OC[C@@H](COC(=O)CCc2ccc(OC[C@@H](O)CNCCNC(=O)N3CCOCC3)cc2)O1 | inactive
CN(C)CCN(C)CCN(C)C | inactive
CN(C)C(=O)Oc1cccc([N+](C)(C)C)c1 | inactive
CCCOC(=O)CC | inactive
CC1CCC(CO)CC1 (stereo unspecified) | inactive
CC(C)CC(C)(N)C#N (stereo unspecified) | inactive
C1CCC2(CCCCO2)OC1 | inactive
COCCOC[C@H](CC1(C(=O)NC2CCC(C(=O)O)CC2)CCCC1)C(=O)Oc1ccc2c(c1)CCC2 (stereo partly specified) | inactive
CCC1C(=O)OCC1Cc1cncn1C (stereo unspecified) | inactive
CN(C)CCCCCCN(C)C | inactive
CCCn1cc[n+](C)c1C | inactive
CCCO[Si](OCCC)(OCCC)OCCC | inactive
NC(=O)NC1N=C([O][Al])NC1=O (stereo unspecified) | inactive
COc1ccccc1OCC1CNC(=O)O1 (stereo unspecified) | inactive
C[N+]1(C)[C@@H]2CC(OC(=O)[C@H](CO)c3ccccc3)C[C@H]1[C@@H]1O[C@@H]12 (stereo partly specified) | inactive
O=C(O)CNC(=O)c1ccccc1 | inactive
[O-][n+]1cccc(CO)c1 | inactive
CC(C)C1CCC(O)CC1 (stereo unspecified) | inactive
CCOC(=O)c1ccccc1 | inactive

Compound | outcome
COc1cc2c(cc1OC)-c1cc3ccc(OC)c(OC)c3c[n+]1CC2 | inactive
O=C1c2ccccc2C(=O)c2cc(O)ccc21 | inactive
CCOc1ccccc1OCC | inactive
CCCCOCCOC(=O)COc1cc(Cl)c(Cl)cc1Cl | inactive
CC(C)COC(=O)c1ccc(N)cc1 | inactive
COc1cc(C(=O)NCc2ccc(OCCN(C)C)cc2)cc(OC)c1OC | inactive
Cc1ccnc(NS(=O)(=O)c2ccc(N)cc2)n1 | inactive
COC(=O)C1=C(C)NC(C)=C(C(=O)OC(C)C)C1c1cccc2nonc12 (stereo unspecified) | inactive
NCCCC[C@H](N[C@@H](CCc1ccccc1)C(=O)O)C(=O)N1CCC[C@H]1C(=O)O | inactive
Cc1coc2ccccc2c1=O | inactive
CCCCCCCCCC[N+](C)(C)[O-] | inactive
O=C(c1ccccc1O)c1ccccc1O | inactive
NC(=O)Cc1cccc2ccccc12 | inactive
C=C(C)C(=O)OCCOCCOCCOCCOC(=O)C(=C)C | inactive
CC12CCC(C(=O)C1=O)C2(C)C (stereo unspecified) | inactive
COc1cc(C)nc(-n2nc(C)cc2OC)n1 | inactive
CCCC[N+](C)(CCCC)CCCC | inactive
O=Cc1cccc(Br)c1 | inactive
CCOc1c(N2CCOCC2)cnn(C)c1=O | inactive
